Data taken from ChEMBL document CHEMBL1961873, “Compounds: GSK PKIS; Assays: Nanosyn kinase panel” (2012).

Tests used:
[1] = molecular target: High affinity nerve growth factor receptor (Homo sapiens) (UniProt P04629); conditions: at 1 µM;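 note: each value is the mean percent inhibition of TRKA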
[2] = molecular target: BDNF/NT-3 growth factors receptor (Homo sapiens) (UniProt Q16620); conditions: at 0.1 µM
[3] = molecular target: BDNF/NT-3 growth factors receptor (Homo sapiens) (UniProt Q16620); conditions: at 1 µM
[4] = molecular target: NT-3 growth factor receptor (Homo sapiens) (UniProt Q16288); conditions: at 0.1 µM
Sequence of NT-3 growth factor receptor (Homo sapiens) (Q16288 32-839 limits assumed): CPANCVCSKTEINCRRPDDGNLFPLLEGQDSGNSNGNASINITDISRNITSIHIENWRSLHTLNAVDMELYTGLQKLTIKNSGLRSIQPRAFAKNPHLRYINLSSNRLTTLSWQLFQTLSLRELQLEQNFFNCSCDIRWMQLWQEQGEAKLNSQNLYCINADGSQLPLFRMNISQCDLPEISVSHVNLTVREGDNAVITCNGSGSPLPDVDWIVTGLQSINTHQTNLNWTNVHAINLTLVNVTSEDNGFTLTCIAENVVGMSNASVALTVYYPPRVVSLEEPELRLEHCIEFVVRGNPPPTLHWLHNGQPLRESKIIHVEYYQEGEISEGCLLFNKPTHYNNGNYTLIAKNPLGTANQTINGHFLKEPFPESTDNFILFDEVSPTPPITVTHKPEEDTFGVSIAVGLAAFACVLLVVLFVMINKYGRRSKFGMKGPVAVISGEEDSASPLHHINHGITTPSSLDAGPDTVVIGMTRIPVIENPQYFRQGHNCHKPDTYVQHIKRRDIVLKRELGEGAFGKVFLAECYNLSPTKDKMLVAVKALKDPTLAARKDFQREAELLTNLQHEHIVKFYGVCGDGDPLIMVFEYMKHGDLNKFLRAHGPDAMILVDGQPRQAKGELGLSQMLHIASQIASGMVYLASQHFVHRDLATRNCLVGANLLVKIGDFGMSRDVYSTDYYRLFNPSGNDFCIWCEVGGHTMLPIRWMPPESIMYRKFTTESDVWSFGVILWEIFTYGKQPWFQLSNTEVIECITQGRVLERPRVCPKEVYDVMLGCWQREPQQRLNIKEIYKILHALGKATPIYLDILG

[5] = molecular target: NT-3 growth factor receptor (Homo sapiens) (UniProt Q16288); conditions: at 1 µM
[6] = molecular target: T1, Tyrosine-protein kinase TXK (Homo sapiens) (UniProt P42681); conditions: at 0.1 µM
T1 sequence (whole entry): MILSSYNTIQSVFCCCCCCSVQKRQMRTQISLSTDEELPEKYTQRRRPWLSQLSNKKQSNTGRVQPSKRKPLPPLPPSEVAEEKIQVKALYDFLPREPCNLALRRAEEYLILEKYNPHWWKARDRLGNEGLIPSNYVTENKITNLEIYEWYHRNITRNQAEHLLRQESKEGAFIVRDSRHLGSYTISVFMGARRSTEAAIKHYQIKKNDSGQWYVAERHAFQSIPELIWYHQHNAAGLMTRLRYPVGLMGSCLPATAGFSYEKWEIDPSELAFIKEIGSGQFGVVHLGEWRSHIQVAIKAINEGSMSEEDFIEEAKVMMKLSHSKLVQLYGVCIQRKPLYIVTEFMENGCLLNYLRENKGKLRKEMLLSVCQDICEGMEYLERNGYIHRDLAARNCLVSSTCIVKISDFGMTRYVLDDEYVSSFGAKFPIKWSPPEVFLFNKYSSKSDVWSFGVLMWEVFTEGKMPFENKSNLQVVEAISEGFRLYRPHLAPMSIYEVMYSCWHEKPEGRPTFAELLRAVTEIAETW

[7] = molecular target: T1, Tyrosine-protein kinase TXK (Homo sapiens); conditions: at 1 µM
[8] = molecular target: Non-receptor tyrosine-protein kinase TYK2 (Homo sapiens) (UniProt P29597); conditions: at 0.1 µM;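 note: each value is a mean of the inhibition readings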
[9] = molecular target: T2, Dual specificity protein kinase TTK (Homo sapiens) (UniProt P33981); conditions: at 1 µM;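 note: reported figures are mean TTK inhibition at 1 µM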
T2 sequence (whole entry): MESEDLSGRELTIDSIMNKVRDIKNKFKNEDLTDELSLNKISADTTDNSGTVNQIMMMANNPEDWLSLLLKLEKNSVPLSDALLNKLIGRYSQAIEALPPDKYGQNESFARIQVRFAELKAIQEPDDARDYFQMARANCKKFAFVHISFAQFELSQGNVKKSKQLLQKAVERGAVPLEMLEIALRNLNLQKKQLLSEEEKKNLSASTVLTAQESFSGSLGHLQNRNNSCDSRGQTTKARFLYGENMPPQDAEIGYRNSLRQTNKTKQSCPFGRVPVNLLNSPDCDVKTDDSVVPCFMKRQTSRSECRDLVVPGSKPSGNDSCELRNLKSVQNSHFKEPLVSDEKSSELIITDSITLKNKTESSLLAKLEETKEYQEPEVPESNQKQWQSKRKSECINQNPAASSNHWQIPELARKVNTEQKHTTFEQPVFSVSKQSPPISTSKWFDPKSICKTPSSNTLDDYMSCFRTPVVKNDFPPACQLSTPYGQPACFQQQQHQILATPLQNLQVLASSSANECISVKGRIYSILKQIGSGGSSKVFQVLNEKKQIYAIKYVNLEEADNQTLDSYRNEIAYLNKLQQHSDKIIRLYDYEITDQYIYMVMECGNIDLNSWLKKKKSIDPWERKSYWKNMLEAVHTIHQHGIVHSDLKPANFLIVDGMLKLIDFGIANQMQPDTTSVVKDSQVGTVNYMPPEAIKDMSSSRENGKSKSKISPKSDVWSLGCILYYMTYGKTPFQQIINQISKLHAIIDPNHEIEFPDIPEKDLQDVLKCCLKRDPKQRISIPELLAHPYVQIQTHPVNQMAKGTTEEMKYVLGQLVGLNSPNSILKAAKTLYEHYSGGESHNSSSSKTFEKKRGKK

[10] = molecular target: T3, Aurora kinase A (Homo sapiens) (UniProt O14965); conditions: at 0.1 µM
T3 sequence (whole entry): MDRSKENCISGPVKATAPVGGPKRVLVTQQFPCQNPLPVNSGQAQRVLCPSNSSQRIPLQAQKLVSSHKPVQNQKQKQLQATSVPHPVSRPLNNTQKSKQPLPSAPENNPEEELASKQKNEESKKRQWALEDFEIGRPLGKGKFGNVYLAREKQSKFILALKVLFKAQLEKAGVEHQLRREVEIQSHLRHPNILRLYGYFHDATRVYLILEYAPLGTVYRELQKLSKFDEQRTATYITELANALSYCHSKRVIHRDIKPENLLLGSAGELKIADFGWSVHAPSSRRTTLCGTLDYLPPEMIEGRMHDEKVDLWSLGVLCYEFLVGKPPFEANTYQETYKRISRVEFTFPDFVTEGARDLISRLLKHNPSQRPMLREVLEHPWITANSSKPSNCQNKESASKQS

[11] = molecular target: T3, Aurora kinase A (Homo sapiens); conditions: at 1 µM
[12] = molecular target: Aurora kinase B (Homo sapiens) (UniProt Q96GD4); conditions: at 0.1 µM
Sequence of Aurora kinase B (Homo sapiens) (Q96GD4 whole entry): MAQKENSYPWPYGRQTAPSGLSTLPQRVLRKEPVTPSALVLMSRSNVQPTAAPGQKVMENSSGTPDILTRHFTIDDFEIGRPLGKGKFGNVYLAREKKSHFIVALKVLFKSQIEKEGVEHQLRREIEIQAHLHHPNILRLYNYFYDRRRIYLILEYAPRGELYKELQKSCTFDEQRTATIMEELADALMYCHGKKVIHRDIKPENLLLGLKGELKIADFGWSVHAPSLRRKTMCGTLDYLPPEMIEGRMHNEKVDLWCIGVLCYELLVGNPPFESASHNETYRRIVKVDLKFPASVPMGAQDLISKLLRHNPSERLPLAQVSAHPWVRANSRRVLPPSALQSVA

[13] = molecular target: Aurora kinase B (Homo sapiens) (UniProt Q96GD4); conditions: at 1 µM
[14] = molecular target: T4, Aurora kinase C (Homo sapiens) (UniProt Q9UQB9); conditions: at 0.1 µM
T4 sequence (whole entry): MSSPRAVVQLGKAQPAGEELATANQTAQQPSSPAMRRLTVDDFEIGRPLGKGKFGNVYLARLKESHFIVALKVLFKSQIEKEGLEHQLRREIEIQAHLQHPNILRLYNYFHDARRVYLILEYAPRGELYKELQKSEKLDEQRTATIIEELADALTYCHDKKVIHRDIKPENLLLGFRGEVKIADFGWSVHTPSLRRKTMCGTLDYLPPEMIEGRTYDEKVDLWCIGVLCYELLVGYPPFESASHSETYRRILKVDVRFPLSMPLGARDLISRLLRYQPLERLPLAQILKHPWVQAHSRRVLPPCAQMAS

[15] = molecular target: T4, Aurora kinase C (Homo sapiens); conditions: at 1 µM
[16] = molecular target: Serine/threonine-protein kinase 10 (Homo sapiens) (UniProt O94804); conditions: at 0.1 µM
Sequence of Serine/threonine-protein kinase 10 (Homo sapiens) (O94804 whole entry, looked up): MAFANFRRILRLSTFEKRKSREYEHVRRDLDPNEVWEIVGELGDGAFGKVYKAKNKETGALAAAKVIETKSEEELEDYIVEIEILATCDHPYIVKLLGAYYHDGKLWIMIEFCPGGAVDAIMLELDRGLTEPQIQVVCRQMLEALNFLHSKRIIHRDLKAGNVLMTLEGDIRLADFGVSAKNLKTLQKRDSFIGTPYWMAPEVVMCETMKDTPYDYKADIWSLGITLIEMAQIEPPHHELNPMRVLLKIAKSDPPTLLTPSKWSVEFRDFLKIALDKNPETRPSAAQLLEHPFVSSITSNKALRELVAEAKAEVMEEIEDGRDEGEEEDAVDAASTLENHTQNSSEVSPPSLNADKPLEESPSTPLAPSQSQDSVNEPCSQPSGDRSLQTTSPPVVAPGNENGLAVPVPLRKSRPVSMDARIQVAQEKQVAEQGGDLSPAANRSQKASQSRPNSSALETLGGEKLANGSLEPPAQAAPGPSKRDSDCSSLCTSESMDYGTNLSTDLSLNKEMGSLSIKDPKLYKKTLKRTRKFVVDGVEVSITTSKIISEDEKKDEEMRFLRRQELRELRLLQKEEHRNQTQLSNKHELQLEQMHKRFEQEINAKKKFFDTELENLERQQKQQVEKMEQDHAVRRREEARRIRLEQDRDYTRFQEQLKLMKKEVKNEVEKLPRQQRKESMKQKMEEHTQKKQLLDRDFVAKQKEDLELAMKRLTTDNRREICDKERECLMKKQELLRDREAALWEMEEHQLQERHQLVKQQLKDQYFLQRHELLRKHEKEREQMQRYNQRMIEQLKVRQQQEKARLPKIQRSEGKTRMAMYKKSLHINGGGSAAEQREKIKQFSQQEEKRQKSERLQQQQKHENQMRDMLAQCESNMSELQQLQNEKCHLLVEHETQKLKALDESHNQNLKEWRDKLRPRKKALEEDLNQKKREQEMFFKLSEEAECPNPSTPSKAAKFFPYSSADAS

[17] = molecular target: Serine/threonine-protein kinase 10 (Homo sapiens) (UniProt O94804); conditions: at 1 µM
[18] = molecular target: T5, Mitogen-activated protein kinase kinase kinase kinase 2 (Homo sapiens) (UniProt Q12851); conditions: at 0.1 µM
T5 sequence (whole entry): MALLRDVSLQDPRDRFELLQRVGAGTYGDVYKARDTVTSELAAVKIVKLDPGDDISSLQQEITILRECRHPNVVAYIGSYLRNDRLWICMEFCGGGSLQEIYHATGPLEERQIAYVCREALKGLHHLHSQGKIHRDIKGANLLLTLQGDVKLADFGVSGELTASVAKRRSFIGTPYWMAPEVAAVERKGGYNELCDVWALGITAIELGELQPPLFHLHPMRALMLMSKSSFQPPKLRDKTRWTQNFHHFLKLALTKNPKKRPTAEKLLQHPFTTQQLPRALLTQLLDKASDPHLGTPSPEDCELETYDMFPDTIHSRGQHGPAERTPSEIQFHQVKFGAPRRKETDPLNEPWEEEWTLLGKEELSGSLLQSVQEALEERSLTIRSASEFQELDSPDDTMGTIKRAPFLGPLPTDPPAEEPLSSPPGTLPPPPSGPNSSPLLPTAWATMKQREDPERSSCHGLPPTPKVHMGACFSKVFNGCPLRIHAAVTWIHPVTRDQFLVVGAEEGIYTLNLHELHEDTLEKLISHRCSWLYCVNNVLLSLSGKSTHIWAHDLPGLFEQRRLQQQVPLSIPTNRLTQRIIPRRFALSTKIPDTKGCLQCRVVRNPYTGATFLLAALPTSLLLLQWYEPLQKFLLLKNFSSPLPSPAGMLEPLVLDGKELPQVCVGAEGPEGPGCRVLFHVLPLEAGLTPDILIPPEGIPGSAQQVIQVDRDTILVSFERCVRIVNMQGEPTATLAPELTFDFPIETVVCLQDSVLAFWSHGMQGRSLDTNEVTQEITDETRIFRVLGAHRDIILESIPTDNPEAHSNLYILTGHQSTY

[19] = molecular target: T5, Mitogen-activated protein kinase kinase kinase kinase 2 (Homo sapiens); conditions: at 1 µM
[20] = molecular target: Mitogen-activated protein kinase kinase kinase kinase 4 (Homo sapiens) (UniProt O95819); conditions: at 0.1 µM
Sequence of Mitogen-activated protein kinase kinase kinase kinase 4 (Homo sapiens) (O95819 2-1239 limits assumed): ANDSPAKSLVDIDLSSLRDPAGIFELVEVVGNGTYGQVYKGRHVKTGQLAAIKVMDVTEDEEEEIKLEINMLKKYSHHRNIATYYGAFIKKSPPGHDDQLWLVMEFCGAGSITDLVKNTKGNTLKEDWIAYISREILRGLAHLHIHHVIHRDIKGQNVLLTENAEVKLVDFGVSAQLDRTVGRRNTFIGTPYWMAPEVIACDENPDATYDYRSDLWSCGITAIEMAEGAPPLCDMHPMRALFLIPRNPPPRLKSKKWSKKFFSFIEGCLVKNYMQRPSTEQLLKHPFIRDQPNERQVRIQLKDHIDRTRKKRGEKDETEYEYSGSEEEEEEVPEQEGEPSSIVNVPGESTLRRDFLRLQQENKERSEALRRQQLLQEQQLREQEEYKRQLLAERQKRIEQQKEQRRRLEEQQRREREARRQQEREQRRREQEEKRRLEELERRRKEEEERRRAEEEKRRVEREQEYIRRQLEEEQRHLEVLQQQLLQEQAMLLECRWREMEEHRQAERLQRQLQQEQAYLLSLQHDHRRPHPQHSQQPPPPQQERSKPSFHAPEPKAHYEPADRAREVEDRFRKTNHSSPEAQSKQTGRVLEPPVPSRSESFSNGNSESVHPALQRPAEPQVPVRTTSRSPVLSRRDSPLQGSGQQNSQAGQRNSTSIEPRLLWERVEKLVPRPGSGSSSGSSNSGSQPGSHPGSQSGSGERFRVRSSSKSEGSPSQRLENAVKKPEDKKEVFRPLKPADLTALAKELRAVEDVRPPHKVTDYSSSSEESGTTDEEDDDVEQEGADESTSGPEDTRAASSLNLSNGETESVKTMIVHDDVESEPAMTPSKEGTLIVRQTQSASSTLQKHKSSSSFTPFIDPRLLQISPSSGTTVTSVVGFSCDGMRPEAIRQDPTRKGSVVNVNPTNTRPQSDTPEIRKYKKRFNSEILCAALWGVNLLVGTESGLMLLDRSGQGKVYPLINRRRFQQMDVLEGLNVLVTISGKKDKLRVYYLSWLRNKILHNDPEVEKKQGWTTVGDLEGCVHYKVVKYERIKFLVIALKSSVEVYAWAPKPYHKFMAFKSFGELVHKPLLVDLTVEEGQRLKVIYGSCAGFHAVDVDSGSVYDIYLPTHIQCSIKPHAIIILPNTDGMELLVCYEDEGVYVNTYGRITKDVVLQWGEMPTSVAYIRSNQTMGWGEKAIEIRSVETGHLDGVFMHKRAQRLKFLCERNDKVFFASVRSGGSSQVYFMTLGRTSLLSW

Sequence of High affinity nerve growth factor receptor (Homo sapiens) (P04629 33-796 limits assumed): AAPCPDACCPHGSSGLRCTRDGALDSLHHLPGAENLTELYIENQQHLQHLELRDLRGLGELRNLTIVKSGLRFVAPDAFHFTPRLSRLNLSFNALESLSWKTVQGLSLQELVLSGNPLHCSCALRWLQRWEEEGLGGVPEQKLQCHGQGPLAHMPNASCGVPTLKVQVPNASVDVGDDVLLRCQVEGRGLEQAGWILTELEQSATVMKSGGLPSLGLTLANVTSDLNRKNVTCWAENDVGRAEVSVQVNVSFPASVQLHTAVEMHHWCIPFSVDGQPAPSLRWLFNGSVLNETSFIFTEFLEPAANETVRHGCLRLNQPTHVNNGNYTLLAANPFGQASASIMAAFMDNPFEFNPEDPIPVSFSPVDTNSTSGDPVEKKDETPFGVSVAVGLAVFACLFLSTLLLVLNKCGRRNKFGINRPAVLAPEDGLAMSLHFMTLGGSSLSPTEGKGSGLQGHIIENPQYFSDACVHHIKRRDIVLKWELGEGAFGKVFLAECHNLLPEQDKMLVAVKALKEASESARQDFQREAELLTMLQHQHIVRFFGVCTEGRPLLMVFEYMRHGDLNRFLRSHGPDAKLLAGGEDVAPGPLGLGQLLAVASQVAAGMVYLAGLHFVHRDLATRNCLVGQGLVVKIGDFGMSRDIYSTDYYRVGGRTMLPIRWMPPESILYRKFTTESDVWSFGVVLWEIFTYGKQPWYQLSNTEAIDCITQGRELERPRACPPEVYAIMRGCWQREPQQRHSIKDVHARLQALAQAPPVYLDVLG
Sequence of BDNF/NT-3 growth factors receptor (Homo sapiens) (Q16620 32-822 limits assumed): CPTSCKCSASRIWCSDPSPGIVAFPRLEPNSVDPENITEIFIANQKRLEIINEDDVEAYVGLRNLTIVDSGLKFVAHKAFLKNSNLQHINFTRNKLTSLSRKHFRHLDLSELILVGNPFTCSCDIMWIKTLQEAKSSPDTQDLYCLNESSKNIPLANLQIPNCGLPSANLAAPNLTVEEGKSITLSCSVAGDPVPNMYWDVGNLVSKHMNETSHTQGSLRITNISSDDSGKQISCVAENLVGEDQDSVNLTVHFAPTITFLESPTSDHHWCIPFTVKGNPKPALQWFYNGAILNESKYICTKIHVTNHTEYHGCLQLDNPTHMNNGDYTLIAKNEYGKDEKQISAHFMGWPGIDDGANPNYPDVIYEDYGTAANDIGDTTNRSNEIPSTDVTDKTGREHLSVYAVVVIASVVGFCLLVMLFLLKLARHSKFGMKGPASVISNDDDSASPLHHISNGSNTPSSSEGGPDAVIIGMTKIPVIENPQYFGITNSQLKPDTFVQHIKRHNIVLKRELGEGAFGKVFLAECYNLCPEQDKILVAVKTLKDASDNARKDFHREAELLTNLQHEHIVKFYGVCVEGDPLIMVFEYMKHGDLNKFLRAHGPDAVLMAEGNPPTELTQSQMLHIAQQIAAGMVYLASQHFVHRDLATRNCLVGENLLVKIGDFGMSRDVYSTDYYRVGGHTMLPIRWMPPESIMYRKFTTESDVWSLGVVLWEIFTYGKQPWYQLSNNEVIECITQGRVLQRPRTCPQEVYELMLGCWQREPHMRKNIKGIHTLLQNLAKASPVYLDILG

| Compound | inhibition [1] [%] | inhibition [2] [%] | inhibition [3] [%] | inhibition [4] [%] | inhibition [5] [%] | inhibition [6] [%] | inhibition [7] [%] | inhibition [8] [%] | inhibition [9] [%] | inhibition [10] [%] | inhibition [11] [%] | inhibition [12] [%] | inhibition [13] [%] | inhibition [14] [%] | inhibition [15] [%] | inhibition [16] [%] | inhibition [17] [%] | inhibition [18] [%] | inhibition [19] [%] | inhibition [20] [%] |
| --- | --- | --- | --- | --- | --- | --- | --- | --- | --- | --- | --- | --- | --- | --- | --- | --- | --- | --- | --- | --- |
| NC(=O)c1cc(-c2ccncc2)cc(-c2ccccc2)c1N | 1.84 | 2.94 | 3.86 | 3.19 | 4.68 | 45 | 76.1 | -3.77 | 10.8 | 2.73 | 6.63 | 3.91 | 4.94 | 1.71 | 5.08 | 6.67 | 9.99 | 0.27 | 0.97 | 11.9 |
| NC(=O)c1ccc(Oc2nccc(-c3c(-c4ccc(F)cc4)ncn3C3CCNCC3)n2)cc1 | 5.13 | 4.3 | 5.18 | 3.1 | 4.93 | 8.98 | 6.85 | -1.79 | 12.5 | 3.58 | 2.99 | 2.63 | 3.74 | 2.2 | 0.43 | 7.75 | 8.82 | -0.61 | 1.55 | 1.45 |
| c1ccc(-c2n[nH]cc2-c2ccnc(-c3ccc(OCCN4CCOCC4)cc3)c2)nc1 | -0.7 | 0.05 | 0.41 | 1.29 | 3.05 | 5.88 | 6.57 | 4.24 | 0.86 | 0.43 | 7.41 | 7.03 | 11.9 | 5.43 | 18.2 | 3.53 | 6.24 | 6.4 | 7.48 | 28.6 |
| O=C(NCC1CC1)c1ccc(-c2cccc(C(=O)NC3CC3)c2)cc1 | 0.79 | 0.56 | -1.04 | 2.02 | -1.15 | 2.43 | 5.31 | -2.99 | 3.09 | 1.42 | 6.45 | 2.04 | 5.76 | 0.57 | 11.8 | 3.1 | -0.77 | 1.43 | 2.37 | 2.9 |
| COc1ccc2cc(-c3c(-c4ccncc4)nc(-c4ccc(S(C)(=O)=O)cc4C)n3C)ccc2c1 | 0.55 | 2.95 | 3.12 | 2.38 | 4.11 | 3.55 | 5.35 | -5.17 | 8.65 | 2.7 | 17.6 | 4.05 | 16.2 | 1.31 | 12.7 | 43.9 | 95.3 | 0.86 | 0.3 | 4.65 |
| Cc1nnc(-c2ccc(C)c(-c3ccc(C(=O)NCc4ccc(Cl)cc4)cc3)c2)o1 | 3.12 | 3.47 | 1.5 | 2.79 | 1.36 | -0.45 | -1.48 | -6.26 | -0.17 | -1.43 | -4.05 | -0.69 | -2.09 | -2.03 | -9.49 | 2.71 | 6.75 | 1.46 | 1.6 | 5.65 |
| NC(=O)c1cc(-c2ccc(F)cc2)cc(-c2ccncc2)c1N | -0.4 | 3.69 | 3.15 | 3.87 | 2.92 | 3.85 | 12.4 | -2.58 | 11.4 | 3.42 | 4.02 | 2.72 | 3.54 | -0.44 | -4.53 | 6.15 | 5.86 | 0.12 | 2.33 | 4.49 |
| Clc1ccc(CNc2nccc(-c3cnn4ncccc34)n2)cc1 | 1.03 | 0.46 | 1.45 | 0.37 | 2.98 | 2.07 | 6.82 | -1.15 | 10.5 | 0.34 | 10.8 | -0.06 | 8.64 | 2.6 | 4.42 | 2.66 | 6.27 | 2.75 | 9.93 | 3.91 |
